# Screening data as filed in PubChem BioAssay.
# SMN2 splice enh = increases expression of the SMN2 splice variant; AID 1458; 210,000 compounds, 2.8% hits; HEK293 SMN2-luciferase splicing reporter, luminescence, 30-36 h; Potency, µM (top dose mostly 46.1 µM), inactives show at the highest dose activity change, positive = activation, hits mostly activators; also: % of control where 0% means no effect; nearly all actives have a fitted effect of over 55% in size
#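 HEK293 cells carry an SMN2 minigene-luciferase reporter in which exon 7 inclusion puts luciferase in frame. Cells were seeded at 2000 cells/well, attached for 10-12 hours, then exposed to compounds for 30-36 hours at 37C before ONE-Glo luminescence.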
# Rab9 promoter act = Rab9 promoter activation; Huh7 Rab9 promoter-luciferase reporter, luminescence, 24 h; Potency, µM (highest dose often 9.22 µM), for inactives: top-dose activation, negative = inhibition, actives largely listed as activators; 320,000 compounds, 2.8% hits; AID 485297; also: % of control where 0% means no effect; nearly all actives have a fitted effect of over 60% in size
#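 Cells were plated at 1500 per well in reduced-serum medium with 10% FBS and left 2 h. Compound in DMSO was then added for 24 h at 37 °C. Reporter signal was read by luminescence after 10 min with luciferase detection reagent.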
# NPC1 promoter act = NPC1 promoter activation; Huh7 NPC1 promoter luciferase reporter, 24 h; Potency, µM (top dose mostly 9.22 µM), without a hit: top-dose activation, usual class: activators; 320,000 compounds, 2.4% hits; also: % of control where 0% means no effect; nearly all actives have a fitted effect of over 60% in size
#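 Luminescence read-out of NPC1 promoter-driven luciferase in stably transfected Huh7 cells; compounds delivered in DMSO and left 24 h at 37C, 5% CO2, qHTS titration format.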
# FLuc counter = inhibits or activates purified firefly luciferase, miR-21 counter-screen; P08659; purified FLuc, Km substrates, luminescence inhibition; Potency, µM (highest dose often 57.5 µM), without a hit: at the highest dose activity change, negative = inhibition, hits mostly inhibitors; 360,000 compounds, 6.9% hits; AID 588342;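 also: plate controls were vehicle for no effect and reference inhibitor for full effect; nearly all actives have a fitted effect of over 55% in size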
# Target sequence (P08659 whole entry, looked up): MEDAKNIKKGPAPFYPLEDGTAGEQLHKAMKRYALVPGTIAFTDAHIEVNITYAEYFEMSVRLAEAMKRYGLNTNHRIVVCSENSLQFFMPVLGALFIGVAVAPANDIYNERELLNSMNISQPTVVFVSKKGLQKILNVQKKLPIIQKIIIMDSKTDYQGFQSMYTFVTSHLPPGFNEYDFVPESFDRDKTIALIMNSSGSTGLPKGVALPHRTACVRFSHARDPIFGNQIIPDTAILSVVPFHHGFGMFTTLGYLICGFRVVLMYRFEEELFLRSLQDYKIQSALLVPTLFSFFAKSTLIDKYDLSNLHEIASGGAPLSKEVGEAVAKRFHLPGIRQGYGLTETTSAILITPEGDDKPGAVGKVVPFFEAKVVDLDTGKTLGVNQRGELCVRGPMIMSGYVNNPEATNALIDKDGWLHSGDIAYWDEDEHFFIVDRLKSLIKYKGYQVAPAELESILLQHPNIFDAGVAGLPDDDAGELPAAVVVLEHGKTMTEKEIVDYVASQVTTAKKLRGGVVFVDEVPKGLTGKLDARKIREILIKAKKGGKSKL
#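 Biochemical qHTS of compounds, final roughly 60 µM downward over six points, against 10 nM purified firefly luciferase using Km concentrations of substrates (10 uM D-luciferin, 10 uM ATP) in Tris acetate pH 7.5 buffer; luminescence output.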
# ELG1 genotoxic = inducers of genotoxicity in HEK293T ELG1-luciferase cells | HEK293T ELG1-luciferase reporter, luminescence, 16 h | Potency, µM (doses to about 46 µM), without a hit: top-dose activity change, positive = activation, hits mostly activators | 330,000 compounds, 1.3% hits | AID 504466; also: % of control where 0% means no effect; nearly all actives have a fitted effect of over 60% in size
#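 Luminescence read-out: rising ELG1-luciferase signal, reflecting elevated ELG1 protein under genetic stress, flags genotoxic compounds. Cells were treated for 16 hr at 37 °C before ONE-Glo detection.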
# An asterisk follows results filed as active; ? = inconclusive; . = no result given; [ ] = dose if it differs, or a comment. An excerpt weighted towards active compounds, which were near 7.4% of everything screened. Calls follow the shape of the dose curve; as a rule, active = well fitted curve in the direction sought with a large enough effect; inconclusive = small, poorly fitted or top-dose-only effect, or another doubt; inactive = no such curve, though single readings can be large; an effect the other way counts as inactive or inconclusive. Potency is read from the fitted curve at half-maximal effect.
SMILES,SMN2 splice enh,Rab9 promoter act,NPC1 promoter act,FLuc counter,ELG1 genotoxic
Cc1ccc(NC(=O)CCc2nnc3n(CC(C)C)c(=O)c4ccccc4n23)cc1C,14%,.,.,3%,.
O=C(O)c1cccc(NC(=O)c2ccc3c(c2)C(=O)N(Cc2ccco2)C3=O)c1,.,-3%,0%,0.95µM*,1%
O=C(NCc1ccccc1Cl)C1=CC=CN2CCS(=O)(=O)N=C12,.,-2%,-2%,-5%,3%
COc1ccc(NC(=O)c2noc3c2CCC3)cc1,10µM*,0.5µM*,1.4µM*,2.7µM*,?
COC(=O)c1cccc(NC(=O)c2cnoc2C)c1,5%,?,18%,24µM*,9%
CC1CCN(C(=O)CN2CC(C)Sc3ccccc32)CC1 (stereo not given),.,.,.,1%,.
CCOCC(=O)Nc1ccc(-c2cn3c(C)csc3n2)cc1,.,.,.,17µM*,.
O=C(N/N=C/c1ccc(Br)s1)c1c[nH]c2ccccc12,8.9µM*,2.8µM*,3.5µM*,21µM*,3%
O=C(NC1CC1)c1cccc(NC(=O)c2cnn(-c3ccccc3)n2)c1,.,.,.,.,-4%
COc1ccc(NC(=O)c2cccc(Oc3ccccc3)c2)cn1,.,10%,-12%,19µM*,10%
Nc1cc(S(=O)(=O)N2CCOCC2)ccc1N1CCCCC1,.,.,.,.,1%
CCCC[C@]12Cc3ccccc3C(O1)c1c(cc(-c3ccccc3)oc1=O)O2,.,-15%[1.84 µM],-18%[1.84 µM],-19%[11.5 µM],.
Nc1ccccc1N=Cc1ccc(-c2cccc(Cl)c2)o1,.,3.2µM*,2.8µM*,3µM*,-6%
O=C(Nc1nnc(-c2ccccc2Cl)s1)c1ccccc1F,.,4µM*,3.2µM*,-13%,?
CCCc1ccc(OCc2ccc(C(=O)N3CCSCC3)o2)cc1,.,2.2µM*,2.2µM*,21µM*,10µM*
O=C(/C(=C(\[O-])c1ccccc1)[n+]1ccc2ccccc2c1)c1ccccc1,5%,2%,8%,24µM*,11%
NC1=NC(=O)/C(=C\c2ccco2)S1,.,0%,-3%,17µM*,2%
S=c1[nH]nc(Nc2ccc(Cl)cc2)s1,.,7%,14%,?,4%
CCCOc1ccc(NC(=O)C2CC(=O)N/C(=N/N=C(C)/C=C/c3ccc(N(C)C)cc3)S2)cc1 (stereo not given),13µM*,?,?,2.4µM*,14%
c1ccc(CCSc2nccn2-c2ccccc2)cc1,20µM*,3.2µM*,2.8µM*,3.4µM*,?
Cc1[nH]nc(N=CC2=C(O)CC(C)(C)CC2=O)c1-c1ccc(Cl)cc1,-7%,-2%,0%,17µM*,-4%
CCOc1ccc(-c2noc(CSc3nnc(-c4ccccc4)n3-c3ccccc3)n2)cc1,-15%,.,.,2%,.
C=CCn1c(SCC(=O)c2c(C)[nH]c3ccccc23)nnc1-c1ccncc1,7%,-12%,-4%,0%,-3%
O=C1CN(c2ccccc2)C(=S)N1C(=O)c1ccccc1,.,4µM*,?,24µM*,?
Cc1cc(NCc2ccncc2)ccc1Br,.,15%,7%,-6%,-1%
SMILES,SMN2 splice enh,Rab9 promoter act,NPC1 promoter act,FLuc counter,ELG1 genotoxic
Cc1nn(C(C)C(=O)NCc2ccccc2Cl)c(=O)c2c1sc1ccccc12 (stereo not given),-2%,-5%,2%,-3%,-5%
Cc1cccc(C(=O)NCC(=O)OCC(=O)c2ccc(C)s2)c1,.,.,.,.,3%
CN(C)C(CNc1ncnc2sccc12)c1ccccc1 (stereo not given),-2%,2%,-5%,-4%,-2%
COc1cc(/C=N/NC(=O)c2ccc(-c3ccccc3)cc2)cc(OC)c1OC,19%,13%,9%,11µM*,-7%
Cc1ccc(S(=O)(=O)c2cnc(SC(C)C(=O)Nc3ccccc3)[nH]c2=O)cc1 (stereo not given),1%,.,.,?,.
CC(=O)Nc1ccc(NC(=O)CSc2ccc(-c3ccc4c(c3)OCO4)nn2)cc1,?,24%,26%,-19%,?
O=S(=O)(O)c1cc2oc(-c3ccccc3)nc2c2ccccc12,.,22%,16%,9.5µM*,-4%
COc1cccc(OC)c1OCCN1CCN(C(c2ccccc2)c2ccccc2)CC1,.,0%[1.84 µM],-3%,1%,-11%
Clc1ccc(-c2cn3cccnc3n2)cc1,-5%,?,27%,11µM*,16µM*
CCCCC/C=C\C/C=C\C/C=C\CCCCCCC(=O)NCCCC(=O)O,12%,.,.,.,.
COc1ccc2nc(NC(=O)c3cccnc3SC)sc2c1,?,?,?,5.4µM*,?
CN(Cc1ccccc1)C(=O)c1cccc(NC(=O)c2nsc3ccccc23)c1,.,.,.,9.5µM*,.
O=C(Nc1nc2ccccc2[nH]1)c1ccccc1F,.,-22%,?,0.19µM*,?
CCOc1ccc2nc(NC(=O)CN3CCOCC3)sc2c1,29%,7%,7%,-18%,?
CCN(CC(=O)Nc1ccc2c(c1)OCCO2)C(=O)c1ccc(Cl)cc1Cl,.,1.4µM*,4µM*,7.6µM*,?
COc1cccc(C(=O)NC2C(=O)N3C(C(=O)O)=C(COC(C)=O)CSC23)c1 (stereo not given),.,-2%,0%,21µM*,0%
CCOc1cc(/C=N/O)ccc1OCc1ccc(F)cc1,6%,1%,-2%,?,5%
N/N=C(/Cc1nc2ccccc2[nH]1)c1ccc([N+](=O)[O-])cc1,?,28%,16%,12µM*,1%
COc1ccc(-n2nc(C(=O)NCC(=O)NCCCN3CC(C)CC(C)C3)c3ccccc3c2=O)cc1 (stereo not given),.,-4%,2%,2%,4%
CCCCOC(=O)c1ccc(NC(=O)C2(c3cccs3)CCOCC2)cc1,.,.,.,-1%,.
NC(Cc1ccccc1)=NCC(=O)O,-7%[9.22 µM],.,.,.,.
COC(=O)C(c1ccccc1Cl)N1CCc2sccc2C1 (stereo not given),-4%,.,.,.,.
Cc1cnn(C(=S)NCc2ccc(Cl)cc2)c1,-25%,1%,-1%,-13%,-5%
COc1ccc2c(c1)/C(=N/N1C(=O)c3ccccc3C1=O)C(=O)N2,-20%,-5%,5%,-10%,9%
Nc1ccccc1SCc1csc(-c2ccc(Cl)cc2)n1,-1%[9.22 µM],?,?,13µM*,9%
CN1CCN(Cc2nc(N)nc(Nc3ccc4c(c3)OCCO4)n2)CC1,28%,4µM*,3.5µM*,?,?
Cc1[nH]c2ccccc2c1/C=N/Nc1cccc(C(=O)O)c1,.,2µM*,1.6µM*,2.7µM*,?
Cc1ccc(-n2nnnc2CNC(=O)c2cc(C(F)(F)F)cc(C(F)(F)F)c2)cc1C,.,.,.,-7%,.
Cc1cc(NC(=O)CCSc2ccccc2)ccc1Br,?,20%,14%,24µM*,?
